Measured values: PubChem BioAssay
Active and inactive are the calls of the source. Unless noted, the rule behind the calls is not given here.

How the values were obtained:
[1] = tested on: Wnt5a (protein binding on small-molecule microarray); experiment: Wnt5a binders on small-molecule microarray, primary screen, biophysical, 635/667 nm fluorescence (AID 1142); conditions: 635 nm fluorescence, higher = more signal;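 note: fluorescence read at 667 nm with signal to noise per printed feature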
[2] = cell viability in Huh7 cells, primary screen, cytotoxicity control for HCV replication inhibitor project, CellTiter-Glo luminescence, basal, 48 h (AID 1143); conditions: Huh7 HCV replicon, higher = more signal, called active from +8 up or from −8 down;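 note: Huh7 hepatoma cells carrying a hepatitis C replication reporter with no stimulus; test concentration not given here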
[3] = P. aeruginosa biofilm formation inhibitors, primary screen, PAO1 strain, BacTiter-Glo luminescence, LB-PBS (AID 1144); conditions: 12 h, higher = more signal
[4] = CREB reporter modulators without forskolin, primary screen, cell-based, PC12, CRE-LacZ reporter, unstimulated (AID 1145); conditions: no forskolin, luminescence, 4.5 h, higher = more signal, called active from +8 up or from −8 down
[5] = CREB reporter modulators under forskolin, primary screen, cell-based, PC12, CRE-LacZ reporter, forskolin-stimulated (AID 1146); conditions: luminescence, 4.5 h, higher = more signal, called active from +8 up or from −8 down;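 note: PC12 cells with 6xCRE LacZ reporter stimulated by forskolin 10 µM; beta-galactosidase reporter signal reflecting CREB driven transcription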
[6] = target: Streptavidin (Streptomyces avidinii) (UniProt P22629); experiment: streptavidin binders on small-molecule microarray, primary screen, artefact control for SMM compound annotation, biophysical, 635/667 nm fluorescence (AID 1147); conditions: streptavidin binding, higher = more signal;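 note: signal reflects streptavidin binding to arrayed compounds as a control protein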
[7] = small-molecule binders of probe aInhba, primary screen, biochemical, small-molecule microarray, 635/667 nm fluorescence (AID 1148); conditions: higher = more signal;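 note: score merges 667nm spot fluorescence with signal-to-noise for antibody binding to printed compounds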
Torsin-1A (Homo sapiens) [8] = target: Torsin-1A (Homo sapiens) (UniProt O14656); experiment: torsin A binders from cell lysate, primary screen, small-molecule microarray, wild-type, 635/667 nm (AID 1149); conditions: COS7 hTOR1A-WT lysate, 635 nm fluorescence, higher = more signal
Torsin-1A (Homo sapiens) [9] = target: Torsin-1A (Homo sapiens) (UniProt O14656); experiment: small-molecule binders of mutant TOR1A in lysate, primary screen, cell lysate, small-molecule microarray, COS7 lysate, 635/667 nm fluorescence (AID 1150); conditions: COS7 hTOR1A mutant lysate, 635 nm fluorescence, higher = more signal;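 note: score pools 667 nm emission and signal to noise measuring lysate protein binding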
[10] = tested on: Sonic hedgehog protein (Shh); experiment: small-molecule binders of Shh protein, primary screen, biochemical, small-molecule microarray, 635/667 nm fluorescence (AID 1151); conditions: small-molecule microarray binding, 635 nm fluorescence; higher = more signal;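 note: Shh protein binding to compounds spotted on small-molecule microarray slides; score combines spot fluorescence intensity with signal-to-noise across triplicate slides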

Sequence of Torsin-1A (Homo sapiens) (O14656 whole entry, looked up): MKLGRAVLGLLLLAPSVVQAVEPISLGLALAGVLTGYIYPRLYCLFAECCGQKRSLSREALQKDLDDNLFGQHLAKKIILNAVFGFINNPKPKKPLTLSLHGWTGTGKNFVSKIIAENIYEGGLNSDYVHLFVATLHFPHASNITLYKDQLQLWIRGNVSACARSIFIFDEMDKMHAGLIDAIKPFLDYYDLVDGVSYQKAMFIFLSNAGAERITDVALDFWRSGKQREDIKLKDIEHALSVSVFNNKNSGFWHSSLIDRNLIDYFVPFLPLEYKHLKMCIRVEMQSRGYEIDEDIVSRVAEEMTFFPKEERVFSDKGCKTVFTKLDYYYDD
Sequence of Streptavidin (Streptomyces avidinii) (P22629 whole entry, looked up): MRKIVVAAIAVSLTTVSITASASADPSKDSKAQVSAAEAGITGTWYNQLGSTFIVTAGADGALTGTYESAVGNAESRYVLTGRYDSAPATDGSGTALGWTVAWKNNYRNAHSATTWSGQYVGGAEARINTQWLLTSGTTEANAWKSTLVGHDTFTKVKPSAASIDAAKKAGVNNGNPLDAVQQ

Structure (SMILES) | composite z-score [1] | z-score [2] | z-score [3] | z-score [4] | z-score [5] | composite z-score [6] | composite z-score [7] | composite z-score (Torsin-1A (Homo sapiens) [8]) | composite z-score (Torsin-1A (Homo sapiens) [9]) | composite z-score [10]
CCCNC(=O)OC[C@H]1O[C@H](CCON=C[C@@H](C)[C@H](OCc2ccccc2)C(C)C)C=C[C@@H]1Oc1ccc(OC)cc1 | -0.146 | -1.1 (inactive) | -0.107 (inactive) | 1.28 (inactive) | -0.0248 (inactive) | -0.19 | -0.104 | -0.0998 | 0.733 | 0.0021
CCCNC(=O)OC[C@H]1O[C@H](CCON=C[C@@H](NS(=O)(=O)c2ccc(C)cc2)[C@H](C)C=CCC(=O)OC)C=C[C@@H]1Oc1ccc(OC)cc1 | -0.208 | -1.47 (inactive) | 0.169 (inactive) | 3.17 (inactive) | 0.26 (inactive) | -0.0974 | 0.316 | 0.0067 | 0.488 | -0.0635
CON(C)C(=O)c1nnc2c(n1)[nH]c1ccccc12 | 0.0269 | 0.569 (inactive) | 0.555 (inactive) | 0.198 (inactive) | 0.275 (inactive) | 0.153 | -0.101 | 0.275 | 0.333 | 0.928
CON=C(C)CCN1CCc2nc(-c3ccccc3)c(-c3ccccc3)cc2C1 | -0.0635 | -4.2 (inactive) | -0.925 (inactive) | 2.22 (inactive) | -0.55 (inactive) | 1.33 | -0.05 | 0.254 | 0.007 | 0.872
C[C@H]1CC[C@@H](C(=O)O)N[C@@H]1c1ccc(C#Cc2ccccc2)cc1 | 0.177 | -7 (inactive) | 0.696 (inactive) | 0.112 (inactive) | -1.58 (inactive) | 2.04 | -0.0403 | 0.587 | 0.439 | 1.53
C[C@@H](c1ccccc1)N1C(=O)[C@H]2[C@H]3[C@H](O)[C@H](O)CC(=NNC(=O)OCc4ccccc4)[C@@H]3CC[C@H]2C1=O | 0.15 | 0.231 (inactive) | -0.479 (inactive) | -0.38 (inactive) | 0.0869 (inactive) | -0.31 | -0.335 | 3.35 | 3.49 | 2
CC(=O)OC[C@H]1O[C@H](CC=NO[C@@H](C)c2cn([C@H](CO)Cc3ccccc3)nn2)C=C[C@@H]1OC(C)=O | 0.0065 | -2.35 (inactive) | -0.902 (inactive) | 1.67 (inactive) | 0.114 (inactive) | 0.777 | -0.0963 | 0.542 | 0.692 | 0.911
CCCNC(=O)OC[C@H]1O[C@H](CCON=C2C[C@@H](O)[C@@H](O)[C@@H]3[C@@H]4C(=O)N(CC)C(=O)[C@@H]4CC[C@@H]23)C=C[C@@H]1Oc1ccc(OC)cc1 | 0.0561 | -0.402 (inactive) | 1.08 (inactive) | 0.68 (inactive) | 0.23 (inactive) | 0.842 | 0.0256 | 0.509 | 0.43 | 1.33
CC(C)CN1CCc2nc(-c3ccccc3)c3c(c2C1)CO[C@@H](C)C3 | 0.379 | -0.718 (inactive) | -0.876 (inactive) | 9.42 (active) | -1.44 (inactive) | 0.235 | 0.115 | 0.0937 | 0.571 | 0.421
CCOC(=O)CCN1C(=O)[C@H]2[C@H]3[C@H](O)[C@H](O)CC(=O)[C@@H]3CC[C@H]2C1=O | 0.352 | -0.19 (inactive) | -0.401 (inactive) | 0.527 (inactive) | -0.671 (inactive) | 0.182 | -0.179 | 0.205 | 0.5 | 0.757
COC(=O)CC=C[C@@H](C)[C@@H](C=NOC[C@@H](O)COCc1ccco1)NS(=O)(=O)c1ccc(C)cc1 | 0.102 | 0.0032 (inactive) | 0.91 (inactive) | -0.715 (inactive) | -0.0491 (inactive) | -0.601 | -0.209 | 1.11 | 1.24 | 1.89
CCOC(=O)CCN1C(=O)[C@H]2[C@H]3[C@H](O)[C@H](O)CC(=NOCC=C(C)CCC=C(C)C)[C@@H]3CC[C@H]2C1=O | 0.377 | 0.16 (inactive) | 0.0232 (inactive) | 0.875 (inactive) | 0.427 (inactive) | 0.111 | 0.0756 | 0.957 | 0.588 | 1.02
COC(=O)[C@H](C)NC(=O)CCC1CC(OC(=O)NCCc2ccc(F)cc2)CC2(CCCC(COC(=O)NCCc3ccccc3OC)O2)O1 (stereo not given in full) | 0.249 | 0.137 (inactive) | 0.351 (inactive) | 0.559 (inactive) | 0.0825 (inactive) | 0.553 | -0.343 | 0.284 | 0.519 | 0.985
C#CCCCON=C1C[C@@H](O)[C@@H](O)[C@@H]2[C@@H]3C(=O)N(C[C@@H]4CCCO4)C(=O)[C@@H]3CC[C@@H]12 | 0.195 | 0.0109 (inactive) | -0.164 (inactive) | 0.0687 (inactive) | 0.305 (inactive) | 0.269 | -0.142 | 0.308 | 0.28 | 0.305
O=C1C[C@@H](O)[C@@H](O)[C@@H]2[C@@H]3C(=O)N(c4ccc(F)cc4F)C(=O)[C@@H]3CC[C@H]12 | 0.0583 | -1.24 (inactive) | 0.0279 (inactive) | 0.064 (inactive) | -0.13 (inactive) | 0.234 | -0.101 | 0.403 | 0.302 | 1.09
CC(=O)OC[C@H]1O[C@H](CC=NO[C@H](C)c2cn([C@@H]3COC[C@H]3O)nn2)C=C[C@@H]1OC(C)=O | 0.104 | -0.29 (inactive) | -0.745 (inactive) | -0.724 (inactive) | -0.538 (inactive) | 0.182 | -0.0494 | -0.0469 | -0.108 | 0.165
CCN(CC)CC(O)CN1CCCCc2nc(C)c(C)cc21 (stereo not given) | 0.0321 | -1.1 (inactive) | -1.67 (inactive) | -0.161 (inactive) | -0.71 (inactive) | 0.551 | -0.183 | 0.57 | 0.029 | 0.261
CC(=O)OC[C@H]1O[C@H](C#CCCc2ccccc2)C=C[C@@H]1OC(C)=O | -0.0248 | -1.42 (inactive) | 1.34 (inactive) | -0.339 (inactive) | 0.859 (inactive) | -0.0683 | -0.0719 | 0.27 | 0.553 | 1.52
CC(C)=CCCC(C)=CCON=C1C[C@@H](O)[C@@H](O)[C@@H]2[C@@H]3C(=O)N(Cc4ccc5c(c4)OCO5)C(=O)[C@@H]3CC[C@@H]12 | -0.0188 | -0.292 (inactive) | 0.73 (inactive) | 0.252 (inactive) | 0.217 (inactive) | 1.19 | -0.0791 | 1.01 | 0.606 | 0.816
CC(CCC(=O)OC[C@H]1O[C@H](C#Cc2ccccc2)C=C[C@@H]1Oc1ccc(C)cc1)=NOC(C)CN1CCCc2nc(C)c(C)cc21 (stereo not given in full) | 0.0127 | -0.386 (inactive) | 0.0692 (inactive) | 0.336 (inactive) | 0.51 (inactive) | 0.727 | -0.0259 | 0.313 | -0.0361 | 0.298
CCN1C(=O)[C@H]2[C@H]3[C@H](O)[C@H](O)CC(=NO[C@@H](C)c4cc(-c5c(C)cc(C)cc5C)no4)[C@@H]3CC[C@H]2C1=O | 0.266 | -1.74 (inactive) | 0.847 (inactive) | 2.08 (inactive) | 0.205 (inactive) | 0.203 | 0.0756 | 1.22 | 1.33 | 1.15
